# Test results as given in the supplement of paper PMC4466140.
# Tests used:
# Assay in all cases: SPOT peptide array binding signal intensity (averaged, normalized) (arbitrary units (background-subtracted, floor 0; scale differs between SH3 domains)); higher = stronger binding of the SH3 domain to the peptide
# AgAbp1 = molecular target: AgAbp1
# Protocol: (§1)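 GST-tagged SH3 domains from S. cerevisiae (Sc), A. gossypii (Ag), C. albicans (Ca) and S. pombe (Sp) were incubated at 10 ug/ml overnight at 4 C on cellulose SPOT membranes carrying 292 synthetic 15-mer peptides mined from the S. cerevisiae proteome (cysteines replaced by serines). Binding was detected with anti-GST antibody, HRP secondary and chemiluminescence, quantified with Genespotter, and reported as normalized spot intensities averaged over biological replicates.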
# AgBbc1 = molecular target: AgBbc1
# Protocol: as §1
# AgBem1-D1 = molecular target: AgBem1-D1
# Protocol: as §1
# AgBzz1-D1 = molecular target: AgBzz1-D1
# Protocol: as §1
# AgBzz1-D2 = molecular target: AgBzz1-D2
# Protocol: as §1
# AgCyk3 = molecular target: AgCyk3
# Protocol: as §1
# AgFus1 = molecular target: AgFus1
# Protocol: as §1
# AgHof1 = molecular target: AgHof1
# Protocol: as §1
# AgHse1 = molecular target: AgHse1
# Protocol: as §1
# AgLsb1 = molecular target: AgLsb1
# Protocol: as §1
# AgLsb4 = molecular target: AgLsb4
# Protocol: as §1
# AgMyo5 = molecular target: AgMyo5
# Protocol: as §1
# AgNbp2 = molecular target: AgNbp2
# Protocol: as §1
# AgRvs167 = molecular target: AgRvs167
# Protocol: as §1
# AgSho1 = molecular target: AgSho1
# Protocol: as §1
# AgSla1-D1-D2 = molecular target: AgSla1-D1-D2
# Protocol: as §1
# AgSla1-D3 = molecular target: AgSla1-D3
# Protocol: as §1
# CaAbp1-D1 = molecular target: CaAbp1-D1
# Protocol: as §1
# CaAbp1-D2 = molecular target: CaAbp1-D2
# Protocol: as §1
# CaBbc1 = molecular target: CaBbc1
# Protocol: as §1
# CaBem1-D1 = molecular target: CaBem1-D1
# Protocol: as §1
# CaBzz1-D1 = molecular target: CaBzz1-D1
# Protocol: as §1
# CaBzz1-D2 = molecular target: CaBzz1-D2
# Protocol: as §1
# CaCyk3 = molecular target: CaCyk3
# Protocol: as §1
# CaFus1 = molecular target: CaFus1
# Protocol: as §1
# CaHof1 = molecular target: CaHof1
# Protocol: as §1
# CaHse1 = molecular target: CaHse1
# Protocol: as §1
# CaLsb1 = molecular target: CaLsb1
# Protocol: as §1
# CaLsb4 = molecular target: CaLsb4
# Protocol: as §1
# CaMyo5 = molecular target: CaMyo5
# Protocol: as §1
# CaNbp2 = molecular target: CaNbp2
# Protocol: as §1
# CaRvs167 = molecular target: CaRvs167
# Protocol: as §1
# CaRvs167-3 = molecular target: CaRvs167-3
# Protocol: as §1
# CaSho1 = molecular target: CaSho1
# Protocol: as §1
# CaSla1-D1-D2 = molecular target: CaSla1-D1-D2
# Protocol: as §1
# CaSla1-D3 = molecular target: CaSla1-D3
# Protocol: as §1
# ScAbp1 = molecular target: ScAbp1
# Protocol: as §1
# ScBbc1 = molecular target: ScBbc1
# Protocol: as §1
# ScBem1-D1 = molecular target: ScBem1-D1
# Protocol: as §1
# ScBzz1-D1 = molecular target: ScBzz1-D1
# Protocol: as §1
# ScBzz1-D2 = molecular target: ScBzz1-D2
# Protocol: as §1
# ScCyk3 = molecular target: ScCyk3
# Protocol: as §1
# ScFus1 = molecular target: ScFus1
# Protocol: as §1
# ScHof1 = molecular target: ScHof1
# Protocol: as §1
# ScHse1 = molecular target: ScHse1
# Protocol: as §1
# ScLsb1 = molecular target: ScLsb1
# Protocol: as §1
# ScLsb2 = molecular target: ScLsb2
# Protocol: as §1
# ScLsb3 = molecular target: ScLsb3
# Protocol: as §1
# ScLsb4 = molecular target: ScLsb4
# Protocol: as §1
# ScMyo3 = molecular target: ScMyo3
# Protocol: as §1
# ScMyo5 = molecular target: ScMyo5
# Protocol: as §1
# ScNbp2 = molecular target: ScNbp2
# Protocol: as §1
# ScPex13 = molecular target: ScPex13
# Protocol: as §1
# ScRvs167 = molecular target: ScRvs167
# Protocol: as §1
# ScSho1 = molecular target: ScSho1
# Protocol: as §1
# ScSla1-D1-D2 = molecular target: ScSla1-D1-D2
# Protocol: as §1
# ScSla1-D3 = molecular target: ScSla1-D3
# Protocol: as §1
# SpAbp1-D1 = molecular target: SpAbp1-D1
# Protocol: as §1
# SpBbc1 = molecular target: SpBbc1
# Protocol: as §1
# SpBzz1-D1 = molecular target: SpBzz1-D1
# Protocol: as §1
# SpBzz1-D2 = molecular target: SpBzz1-D2
# Protocol: as §1
# SpCyk3 = molecular target: SpCyk3
# Protocol: as §1
# SpHof1 = molecular target: SpHof1
# Protocol: as §1
# SpHof1-2 = molecular target: SpHof1-2
# Protocol: as §1
# SpHof1-3 = molecular target: SpHof1-3
# Protocol: as §1
# SpHse1 = molecular target: SpHse1
# Protocol: as §1
# SpLsb1 = molecular target: SpLsb1
# Protocol: as §1
# SpLsb4 = molecular target: SpLsb4
# Protocol: as §1
# SpMyo1 = molecular target: SpMyo1
# Protocol: as §1
# SpNbp2 = molecular target: SpNbp2
# Protocol: as §1
# SpPex13 = molecular target: SpPex13
# Protocol: as §1
# SpRvs167 = molecular target: SpRvs167
# Protocol: as §1
# SpSla1-D1-D2 = molecular target: SpSla1-D1-D2
# Protocol: as §1
# SpSla1-D3 = molecular target: SpSla1-D3
# Protocol: as §1
binder,measurement,setting,value
NRPAIRIPSLKKPAL,SPOT peptide array binding signal intensity,AgAbp1,20
same,SPOT peptide array binding signal intensity,AgBbc1,12.5
same,SPOT peptide array binding signal intensity,AgBem1-D1,54.5
same,SPOT peptide array binding signal intensity,AgBzz1-D1,16
same,SPOT peptide array binding signal intensity,AgBzz1-D2,7
same,SPOT peptide array binding signal intensity,AgCyk3,2
same,SPOT peptide array binding signal intensity,AgFus1,226
same,SPOT peptide array binding signal intensity,AgHof1,111
same,SPOT peptide array binding signal intensity,AgHse1,800
same,SPOT peptide array binding signal intensity,AgLsb1,361
same,SPOT peptide array binding signal intensity,AgLsb4,18.5
same,SPOT peptide array binding signal intensity,AgMyo5,0.5
same,SPOT peptide array binding signal intensity,AgNbp2,114
same,SPOT peptide array binding signal intensity,AgRvs167,1.33
same,SPOT peptide array binding signal intensity,AgSho1,21.5
same,SPOT peptide array binding signal intensity,AgSla1-D1-D2,24
same,SPOT peptide array binding signal intensity,AgSla1-D3,5.5
same,SPOT peptide array binding signal intensity,CaAbp1-D1,191
same,SPOT peptide array binding signal intensity,CaAbp1-D2,44
same,SPOT peptide array binding signal intensity,CaBbc1,122
same,SPOT peptide array binding signal intensity,CaBem1-D1,41
same,SPOT peptide array binding signal intensity,CaBzz1-D1,25.5
same,SPOT peptide array binding signal intensity,CaBzz1-D2,21.8
same,SPOT peptide array binding signal intensity,CaCyk3,7
same,SPOT peptide array binding signal intensity,CaFus1,765
same,SPOT peptide array binding signal intensity,CaHof1,≤ 0
same,SPOT peptide array binding signal intensity,CaHse1,27
same,SPOT peptide array binding signal intensity,CaLsb1,2.5
same,SPOT peptide array binding signal intensity,CaLsb4,10.5
same,SPOT peptide array binding signal intensity,CaMyo5,2.75
same,SPOT peptide array binding signal intensity,CaNbp2,270
same,SPOT peptide array binding signal intensity,CaRvs167,33.3
same,SPOT peptide array binding signal intensity,CaRvs167-3,23
same,SPOT peptide array binding signal intensity,CaSho1,218
same,SPOT peptide array binding signal intensity,CaSla1-D1-D2,4.5
same,SPOT peptide array binding signal intensity,CaSla1-D3,0.75
same,SPOT peptide array binding signal intensity,ScAbp1,53.5
same,SPOT peptide array binding signal intensity,ScBbc1,9.25
same,SPOT peptide array binding signal intensity,ScBem1-D1,19
same,SPOT peptide array binding signal intensity,ScBzz1-D1,31.5
same,SPOT peptide array binding signal intensity,ScBzz1-D2,12.5
same,SPOT peptide array binding signal intensity,ScCyk3,20
same,SPOT peptide array binding signal intensity,ScFus1,243
same,SPOT peptide array binding signal intensity,ScHof1,≤ 0
same,SPOT peptide array binding signal intensity,ScHse1,2200
same,SPOT peptide array binding signal intensity,ScLsb1,118
same,SPOT peptide array binding signal intensity,ScLsb2,12.5
same,SPOT peptide array binding signal intensity,ScLsb3,40
same,SPOT peptide array binding signal intensity,ScLsb4,10
same,SPOT peptide array binding signal intensity,ScMyo3,1
same,SPOT peptide array binding signal intensity,ScMyo5,≤ 0
same,SPOT peptide array binding signal intensity,ScNbp2,169
same,SPOT peptide array binding signal intensity,ScPex13,23.8
same,SPOT peptide array binding signal intensity,ScRvs167,39.8
same,SPOT peptide array binding signal intensity,ScSho1,412
same,SPOT peptide array binding signal intensity,ScSla1-D1-D2,167
same,SPOT peptide array binding signal intensity,ScSla1-D3,4
same,SPOT peptide array binding signal intensity,SpAbp1-D1,135
same,SPOT peptide array binding signal intensity,SpBbc1,3.75
same,SPOT peptide array binding signal intensity,SpBzz1-D1,92
same,SPOT peptide array binding signal intensity,SpBzz1-D2,≤ 0
same,SPOT peptide array binding signal intensity,SpCyk3,5
same,SPOT peptide array binding signal intensity,SpHof1,66.5
same,SPOT peptide array binding signal intensity,SpHof1-2,1.5
same,SPOT peptide array binding signal intensity,SpHof1-3,850
same,SPOT peptide array binding signal intensity,SpHse1,664
same,SPOT peptide array binding signal intensity,SpLsb1,43.5
same,SPOT peptide array binding signal intensity,SpLsb4,27.5
same,SPOT peptide array binding signal intensity,SpMyo1,≤ 0
same,SPOT peptide array binding signal intensity,SpNbp2,104
same,SPOT peptide array binding signal intensity,SpPex13,3
same,SPOT peptide array binding signal intensity,SpRvs167,13.3
same,SPOT peptide array binding signal intensity,SpSla1-D1-D2,≤ 0
same,SPOT peptide array binding signal intensity,SpSla1-D3,≤ 0
LLIRWLILMPLVGSR,SPOT peptide array binding signal intensity,AgAbp1,19.5
same,SPOT peptide array binding signal intensity,AgBbc1,29.5
same,SPOT peptide array binding signal intensity,AgBem1-D1,284
same,SPOT peptide array binding signal intensity,AgBzz1-D1,39
same,SPOT peptide array binding signal intensity,AgBzz1-D2,62
same,SPOT peptide array binding signal intensity,AgCyk3,24.5
same,SPOT peptide array binding signal intensity,AgFus1,3190
same,SPOT peptide array binding signal intensity,AgHof1,53
same,SPOT peptide array binding signal intensity,AgHse1,2550
same,SPOT peptide array binding signal intensity,AgLsb1,2.5
same,SPOT peptide array binding signal intensity,AgLsb4,1800
same,SPOT peptide array binding signal intensity,AgMyo5,4.5
same,SPOT peptide array binding signal intensity,AgNbp2,722
same,SPOT peptide array binding signal intensity,AgRvs167,26.5
same,SPOT peptide array binding signal intensity,AgSho1,1270
same,SPOT peptide array binding signal intensity,AgSla1-D1-D2,41
same,SPOT peptide array binding signal intensity,AgSla1-D3,5
same,SPOT peptide array binding signal intensity,CaAbp1-D1,334
same,SPOT peptide array binding signal intensity,CaAbp1-D2,321
same,SPOT peptide array binding signal intensity,CaBbc1,68
same,SPOT peptide array binding signal intensity,CaBem1-D1,125
same,SPOT peptide array binding signal intensity,CaBzz1-D1,222
same,SPOT peptide array binding signal intensity,CaBzz1-D2,109
same,SPOT peptide array binding signal intensity,CaCyk3,48
same,SPOT peptide array binding signal intensity,CaFus1,5090
same,SPOT peptide array binding signal intensity,CaHof1,1.25
same,SPOT peptide array binding signal intensity,CaHse1,875
same,SPOT peptide array binding signal intensity,CaLsb1,26.5
same,SPOT peptide array binding signal intensity,CaLsb4,191
same,SPOT peptide array binding signal intensity,CaMyo5,40
same,SPOT peptide array binding signal intensity,CaNbp2,1390
same,SPOT peptide array binding signal intensity,CaRvs167,524
same,SPOT peptide array binding signal intensity,CaRvs167-3,780
same,SPOT peptide array binding signal intensity,CaSho1,3580
same,SPOT peptide array binding signal intensity,CaSla1-D1-D2,30
same,SPOT peptide array binding signal intensity,CaSla1-D3,397
same,SPOT peptide array binding signal intensity,ScAbp1,35
same,SPOT peptide array binding signal intensity,ScBbc1,1.5
same,SPOT peptide array binding signal intensity,ScBem1-D1,60
same,SPOT peptide array binding signal intensity,ScBzz1-D1,37
same,SPOT peptide array binding signal intensity,ScBzz1-D2,240
same,SPOT peptide array binding signal intensity,ScCyk3,122
same,SPOT peptide array binding signal intensity,ScFus1,3690
same,SPOT peptide array binding signal intensity,ScHof1,0.25
same,SPOT peptide array binding signal intensity,ScHse1,2940
same,SPOT peptide array binding signal intensity,ScLsb1,11
same,SPOT peptide array binding signal intensity,ScLsb2,33
same,SPOT peptide array binding signal intensity,ScLsb3,850
same,SPOT peptide array binding signal intensity,ScLsb4,150
same,SPOT peptide array binding signal intensity,ScMyo3,5
same,SPOT peptide array binding signal intensity,ScMyo5,7
same,SPOT peptide array binding signal intensity,ScNbp2,566
same,SPOT peptide array binding signal intensity,ScPex13,65.2
same,SPOT peptide array binding signal intensity,ScRvs167,19.3
same,SPOT peptide array binding signal intensity,ScSho1,2890
same,SPOT peptide array binding signal intensity,ScSla1-D1-D2,23
same,SPOT peptide array binding signal intensity,ScSla1-D3,132
same,SPOT peptide array binding signal intensity,SpAbp1-D1,248
same,SPOT peptide array binding signal intensity,SpBbc1,22.8
same,SPOT peptide array binding signal intensity,SpBzz1-D1,300
